# Screening data from PubChem BioAssay.
# G9a block: G9a (human) methyltransferase inhibition; G9a H3K9 monomethylation, AlphaScreen, 2 h; Potency, µM (titrated, usually from 102 µM), without a hit: top-dose activity, negative = inhibition, actives largely listed as inhibitors; 350,000 compounds, 8.8% hits; further: on the % scale 0 is the no-effect control and ±100 the full control effect; nearly all actives have a fitted effect of over 75% in size
# Target sequence (Q96KQ7 913-1193 limits assumed): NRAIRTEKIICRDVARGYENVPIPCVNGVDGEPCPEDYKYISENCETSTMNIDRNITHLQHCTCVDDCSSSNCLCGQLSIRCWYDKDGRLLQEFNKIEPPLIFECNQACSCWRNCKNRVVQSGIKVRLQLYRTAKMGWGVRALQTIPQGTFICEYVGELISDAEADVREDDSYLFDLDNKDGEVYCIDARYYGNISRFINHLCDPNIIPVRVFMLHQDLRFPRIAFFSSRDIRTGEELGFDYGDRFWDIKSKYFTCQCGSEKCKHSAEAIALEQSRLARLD
#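 AlphaScreen detection with an anti-monomethyl H3K9 antibody quantified product after a 2 h room-temperature reaction containing 500 nM biotinylated H3K9 peptide, 20 µM SAM and 20 nM enzyme, which had been preincubated 15 min with compound.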
# L3MBTL1 block: blocks human L3MBTL1; 230,000 compounds, 0.66% hits; AID 485360; Q9Y468; Potency, µM (titrated, usually from 57.1 µM), without a hit: top-dose activity, negative = inhibition, actives largely listed as inhibitors; AlphaScreen L3MBTL1–H3K9me1 peptide binding; further: on the % scale 0 is the no-effect control and ±100 the full control effect; nearly all actives have a fitted effect of over 60% in size
#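 L3MBTL1 (50 nM) pre-complexed 30 min with biotinylated H3(1-15)K9me1 peptide (75 nM), then compounds added for 30 min at room temperature; AlphaScreen streptavidin donor/nickel chelate acceptor beads (10 ug/mL final) read after 30 min dark incubation.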
# GLS inh: blocks human kidney-isoform glutaminase activity; Potency, µM (doses to about 45.5 µM), without a hit: at the top dose activity change, negative = inhibition, actives largely listed as inhibitors; 410,000 compounds, 0.21% hits; GLS enzymatic activity, qHTS titration; further: on the % scale 0 is the no-effect control and ±100 the full control effect
#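 Compounds were pin-transferred onto hKGA, after which L-glutamine (1 mM solution) and a detection mix of glutamate oxidase, HRP and Amplex Red were added. Initial and 30 min RT fluorescence reads were collected.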
# BAZ2B inh: blocks human BAZ2B. Q9UIF8. AlphaScreen BAZ2B-H3K14Ac peptide displacement. Potency, µM (series often up to 114 µM), without a hit: at the highest dose activity change, negative = inhibition, usual class: inhibitors. 360,000 compounds, 4.4% hits; further: on the % scale 0 is the no-effect control and ±100 the full control effect; nearly all actives have a fitted effect of over 60% in size
#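 BAZ2B (50 nM) with biotin-H3(5-23)K14Ac peptide (50 nM) in PBS pH 7.4, 0.01% Tween-20, preformed 30 min, then compound 30 min at room temperature; top concentration 110uM. AlphaScreen streptavidin donor/nickel chelate acceptor beads (10 ug/mL final), 20 min dark, signal read.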
# JMJD2A Tudor: JMJD2A Tudor domain (human) inhibition. O75164. AlphaScreen JMJD2A-Tudor / H3K4me3 peptide binding. Potency, µM (series often up to 114 µM), for inactives: at the top dose activity change, negative = inhibition, usual class: inhibitors. 390,000 compounds, 4.4% hits; further: on the % scale 0 is the no-effect control and ±100 the full control effect; nearly all actives have a fitted effect of over 50% in size
# HP1b chromo inh: blocks HP1-beta chromodomain binding to methylated histone tails; P83916; AlphaScreen HP1-beta / biotin-H3K9me3 peptide binding; Potency, µM (series often up to 114 µM), for inactives: top-dose activity change, negative = inhibition, actives largely listed as inhibitors; 390,000 compounds, 0.56% hits; AID 540317; further: nearly all actives have a fitted effect of over 70% in size
# Target sequence (P83916 whole entry, looked up): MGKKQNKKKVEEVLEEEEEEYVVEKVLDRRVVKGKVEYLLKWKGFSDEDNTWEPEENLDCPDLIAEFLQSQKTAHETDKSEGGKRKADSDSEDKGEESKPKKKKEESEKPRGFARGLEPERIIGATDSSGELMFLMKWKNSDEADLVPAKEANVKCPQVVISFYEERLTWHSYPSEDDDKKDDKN
#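 AlphaScreen: HP1-beta (50 nM) preformed 30 min with biotin-H3(1-18)K9me3 peptide (50 nM) in PBS pH 7.4, 0.01% Tween-20. Compound added for 30 min at RT, then streptavidin donor/nickel chelate acceptor beads (10 ug/mL) for 30 min.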
# Starred values were filed as active, the others as inactive; ? = inconclusive; / = no result shown; ! = not confirmed by another sample; [ ] = another dose, or the depositor's remark. The list is not random: actives were taken first. Their share in the collection is about 10%. The call rests on the fitted dose curve; in most records, active means well fitted curve in the direction sought with a large enough effect; inconclusive means small, poorly fitted or top-dose-only effect, or another doubt; inactive means no such curve, though single readings can be large; an effect the other way counts as inactive or inconclusive. Potency means the concentration at half of the fitted maximal effect.
SMILES,G9a block,L3MBTL1 block,GLS inh,BAZ2B inh,JMJD2A Tudor,HP1b chromo inh
N#CC1=C(S)N(c2ccc(F)cc2)C(c2ccco2)NC1=O (stereo unspecified),8.9µM*,6%,-6%,-27%,-20%,-7%
CC(=O)c1ccc(S(=O)(=O)NCC(=O)N2CCN(C/C=C/c3ccccc3)CC2)cc1,7.9µM*,0%,13%,-4%,-27%,5%
O=[N+]([O-])c1ccc(/C=N/Nc2ccnc3cc(Cl)ccc23)o1,40µM*,/,2%,28µM*,40µM*,32µM*
CCN1c2ccccc2-c2nc(SCC(=O)Nc3cccc(C)c3C)ncc2S1(=O)=O,-5%[59 µM],/,-10%,2%,1%,19%
O=C(Oc1ccccc1)c1cccc(C(=O)Oc2ccccc2)c1,/,/,-11%[99.4 µM],/,/,/
CCOCCc1nn2c(=O)cc(COC(=O)c3ccc(NC(=O)C(C)(C)C)cc3)nc2s1,4%[59 µM],/,-1%,-5%,-15%,26%
COc1ccc(CCNC(=O)C(=O)NCC(c2ccco2)S(=O)(=O)c2ccccc2)cc1OC (stereo unspecified),-21%[59 µM],/,-13%,-6%,-11%,33%
Cc1ccc(C(NC(=O)C(C)C)c2cc([N+](=O)[O-])c3cccnc3c2O)cc1 (stereo unspecified),?,25µM*,-4%,7.9µM*,25µM*,-8%
COc1ccc(-n2nc3ccc(N)cc3n2)cc1Cl,-1%[0.501 µM],4%[2.29 µM],1%,0%,35%,55%
CN1CC(c2ccccn2)C2(SC(=S)N(Cc3ccccc3)C2=O)C12C(=O)Nc1ccccc12 (stereo unspecified),/,?,2%,14µM*,22µM*,?
O=C(CSc1n[nH]c(=O)n1Cc1ccccc1)Nc1ccc(F)c(F)c1F,40µM*,/,12%,?,-13%,24%
Cc1ccc(S(=O)(=O)n2nc(C)c(S(=O)(=O)N3CCCCC3)c2C)cc1,45µM*!,/,7%,-31%,-6%,35%
O=C1Nc2cc(S(=O)(=O)N3CCCC3)ccc2N2CCCC12 (stereo unspecified),22µM*,-22%,-15%,?,-16%,31%
CCN(CC)S(=O)(=O)c1ccc2c(c1)N(CC(=O)N(C)Cc1ccccc1)C(=O)CO2,1%[59 µM],/,-3%,-9%,-14%,17%
O=C(NCCN1CCCCC1)c1ccco1,1%[59 µM],3%,10%,6%,10%,26%
Cc1ccc(SC(C)C(=O)Nc2ncn[nH]2)cc1 (stereo unspecified),?,-19%,4%,56µM*,-22%,41%
CCCCn1c(CN2CCN(c3ccc(OC)cc3)CC2)nc2c1c(=O)[nH]c(=O)n2C,?,/,-11%,-22%,-22%,13%
[O-]c1c[n+](-c2ccc(-[n+]3cc([O-])on3)cc2)no1,-123%[59 µM],?,22%,50µM*,?,?
Cc1ccccc1Cn1c(=O)n(-c2ccc(Cl)cc2)c(=O)c2c3c(sc21)CCCC3,2%[59 µM],/,0%,1%,1%,26%
CC(=O)NC(CCC(N)=O)C(=O)O (stereo unspecified),/,/,-6%,/,/,/
Cn1c(SCC(=O)NC2CCCC2)nnc1-c1ccncc1,/,7%,-3%,-11%,-10%,34%
CCn1c(=O)n(CC)c2cc(N3CCCC3)c(NC(=O)c3ccc(C)c([N+](=O)[O-])c3)cc21,8.9µM*,/,0%,-32%,?,12%
Oc1ccc(-c2csc(-c3cccnc3)n2)c(O)c1,-5%,1%,-5%,/,-24%,22%
CCOC(=O)c1c(NC(=O)C2CC2)sc2c1CC(C)(C)OC2,35µM*,/,-3%,-23%,10%,40%
Cc1ccc(C2CCN(C(=O)c3cnn(-c4ccc(C)c(C)c4)c3C3CCN(C(=O)OC(C)(C)C)CC3)C2)cc1 (stereo unspecified),-29%[59 µM],/,-6%,-2%[57.1 µM],-20%,32%
SMILES,G9a block,L3MBTL1 block,GLS inh,BAZ2B inh,JMJD2A Tudor,HP1b chromo inh
COc1ccccc1-c1sc2ccccc2c1-c1ccc(OCCN2CCOCC2)cc1,/,-22%,0%,/,50µM*,-18%
CCCn1c(=O)n(-c2cc(Cl)c(OC)cc2OC)c(=O)c2c3c(sc21)CN(C(C)=O)CC3,-7%[59 µM],/,6%,-8%,-5%,19%
CCOC(=O)CNC(=O)CSc1nc(N)cc(N)n1,-2%[59 µM],37%[11.4 µM],23%,-1%,-10%,20%
COc1ccc(-n2c(=O)c3ccc(C(=O)NCc4ccc(C)cc4)cc3n(Cc3cccc(Cl)c3)c2=O)cc1,7%[59 µM],/,2%,/,5%,51%
O=C(CSc1ncc(-c2ccc(Cl)cc2)[nH]1)Nc1ccccc1F,10µM*,/,13%,-20%,-2%,18%
Cc1c(C(=O)Nc2ccc3c(c2)OCO3)oc2ccccc12,-9%,/,3%,-3%,-13%,29%
O=[N+]([O-])c1ccc(S(=O)(=O)c2ccccc2)nc1,40µM*,/,3%,13%,-19%,24%
COc1ccc(C(=O)CSc2nnc(-c3cccnc3)n2Cc2ccco2)cc1,50µM*,-4%,13%,-5%,-7%,48%
COC(=O)c1ccc(OCCOc2ccccc2)cc1,12%[12.7 µM],/,5%,5%,17%,46%
CSc1cccc(NC(=O)CN2C(=O)COc3ccc(Cl)cc32)c1,7%[59 µM],/,-6%,3%,-1%,28%
O=C(c1ccco1)N1CCN(C(=O)c2cc3c(s2)-c2ccccc2OC3)CC1,45µM*,-4%,0%,?,-4%,58%
CC(C)CC(=O)NC(=S)Nc1cccc(NC(=O)c2ccccc2Cl)c1,7.9µM*,/,3%,-3%,?,23%
N#CC1=C(S)N(c2ccccc2)C(c2ccco2)NC1=O (stereo unspecified),28µM*,?,-2%,?,-1%,45%
C=CCc1cccc2cc(C(=O)Nc3ccc(CC(=O)O)cc3)c(=O)oc12,50µM*,-10%,-26%,32µM*,-12%[11.4 µM],-23%
CCc1ccc(-n2c(=O)c3c4c(sc3n(CC(=O)N3CCCCC3CC)c2=O)CCC4)cc1 (stereo unspecified),-44%[59 µM],/,-3%,-21%,-14%,17%
O=C1Nc2cc(Cl)cnc2N2CCCC12 (stereo unspecified),8.9µM*,-10%,-2%,-2%,-35%,13%
